For 92 molecules, survival results are on record in PubChem BioAssay AID463173 (ICCB-Longwood Screening Facility, Harvard Medical School, 2010).

Out of some 52,000 compounds screened, about 4,300 (8.3%) were called active. The full list was thinned out, with actives kept by preference. A number with no mark means an inactive call. No stated cut-off is given here; in the data, active means survival mostly below about 52% (no sharp cut-off); inactive means mostly above about 56%.

The test system of the test is DeltatarO mutant. The test is described as follows: S. aureus survival, RN4220 and DeltatarO strains – OD600, teichoic acid synthesis inhibitors, primary screen (AID 463173). The note with it: S. aureus RN4220 wild type/DeltatarO growth, OD600, 18 h, stronger effect = lower value, screened at 18.75 µg/mL (by protocol).
Turning to `C=Cn1c(=N)n(C)c2ccccc21`, the survival is 70%. With `COc1ccc(NC(=O)CCCSc2nc(-c3ccco3)cc(C(F)(F)F)n2)cc1OC`, the survival was 45%. On to `CCOc1ccc(Nc2oc(/C=C/c3cc(OC)c(OC)c(OC)c3)nc2C#N)cc1`, for which the survival is 58%. With `CCC(=O)N1CCc2cc(Br)cc(S(=O)(=O)NCCc3ccc(C)cc3)c21` the figure was 85%.

Consider `Fc1cccc(Cl)c1CNc1n[nH]c(-c2ccco2)n1`, for which the survival is 76%.

For `COc1ccc(CCN2C(=O)CN(C3CCCCCC3)C(=O)C2c2ccc(C)cc2)cc1OC` (configuration not stated), the survival is 92%. Consider `Cc1ccccc1-c1nc(NC(=O)CSc2ncnc3sc4c(c23)CCCC4)ns1`, for which the survival is 92%. `COc1cc2c(cc1NC(=O)COc1ccc(Br)cc1C)oc1ccccc12`: the survival was 119%. With `COc1ccc(Cl)cc1NC(=O)c1c(NCc2ccc(C)o2)sc2c1CCCC2` the figure was 74%; with `Cc1ccc2cccc(NC(=O)c3cccc4c(Br)cccc34)c2n1`, 134%; with `COc1ccc(CNC(=O)c2cc3c(=O)n(C)c4ccccc4c3n2C)c(OC)c1`, 50%. Consider `COc1ccc2nc(-c3ccc(N)cc3)[nH]c2c1`, for which the survival was 58%.

Take `CCCCCOc1ccc(/C=C/C(=O)Nc2sc3c(c2C(=O)OCC)CCC3)cc1OC`: the survival is 66%. Next, `CC(C)c1ccc(N2C(=O)N(Cc3ccccc3Cl)c3ccccc3S2(=O)=O)cc1`: 86%. On to `CCc1cc(CC)c(/C=N/NC(N)=O)c(CC)c1/C=N/NC(N)=O`, for which the survival was 94%. Next, `Cc1cccc(N(C)S(=O)(=O)c2nnc(NC(=O)C3CCCCC3)s2)c1`: 72%; `Cc1cccc(-c2nc(S(=O)(=O)c3ccc(Cl)cc3)c(N3CCCCCC3)o2)c1`: 46% (active); `O=C(COc1ccccc1F)Nc1ccc(-c2nc3ccccc3s2)cc1`: 67%. In the case of `COc1ccc(Nc2ncc(C(=O)Nc3cc(Cl)c(OC)cc3OC)c3ccccc23)cc1`, the survival is 72%.

Regarding `COc1ccc(-c2nc3ccccc3s2)cc1NC(=O)c1ccc(C#N)cc1F`, the survival is 168%.

For `Cc1ccc(Cl)cc1NC(=O)Cn1c(=O)n(CCC(=O)NCc2ccc3c(c2)OCO3)c(=O)c2sccc21`, the survival is 79% (active). Turning to `COc1ccc(-c2nc3ccccc3s2)cc1NC(=O)c1ccccc1OC`, the survival was 77%. In the case of `CCOC(=O)C(C)ON1C(=O)c2ccccc2C1=O` (configuration not stated), the survival was 86%. With `O=C(NCC(c1cccnc1)N1CCc2ccccc21)c1ccc(F)cc1` (configuration not stated) the figure was 100%; with `CCc1ccc2oc(C(=O)Nc3c(C)n(C)n(-c4ccccc4)c3=O)cc(=O)c2c1`, 97%; with `CCCCOC(=O)Cc1c(C)[nH]c(=O)[nH]c1=O`, 114%.

For the molecule `Cc1cccc(Cn2nnc3c(=O)[nH]c(C4CCCN(C(=O)c5ccccc5Cl)C4)nc32)c1` (configuration not stated), the survival was 71%. Next, `CCc1ccccc1NC(=O)c1nnn(-c2ccc(F)cc2)c1C`: 74%; `COc1ccc(CNC(=O)c2ccc3c(c2)CCN3S(=O)(=O)c2ccccc2)cc1`: 36% (active); `CCCCN(C)C(=O)Cn1cnc2sc(C)c(S(=O)(=O)N3CCN(c4ccccc4OC)CC3)c2c1=O`: 70%. Regarding `CC1CCN(c2nnc(-n3cccc3CNc3cccc(F)c3)s2)CC1`, the survival is 93%.

Consider `O=C(CN1C=NS(=O)(=O)c2ccccc21)Nc1ccc(F)cc1`, for which the survival was 87%. In the case of `CSc1nc(NC(C)=O)nc(C)c1Br`, the survival is 103%. With `CCN(CC)C(=O)C1CCCN(c2ncnc3onc(C)c23)C1` (configuration not stated) the figure was 99%.

On to `CC(=O)N1CCOc2cc(S(=O)(=O)NCc3ccccc3Cl)c(C)cc21`, for which the survival is 85%.

Regarding `O=C(CCCCn1c(=O)c2ccccc2n(Cc2ccccc2Cl)c1=O)NCc1ccc2c(c1)OCO2`, the survival is 78%. With `CCOc1cccc2sc(NC(=O)c3ccc(S(=O)(=O)N4CCc5ccccc54)cc3)nc12` the figure was 71%; with `CCC1CN(C(=O)N2CCC(C(=O)NCCCc3ccccc3)CC2)c2ccccc2O1` (configuration not stated), 69%. On to `O=C(Cc1ccccc1)Nc1c(C(=O)N2CCN(c3ccc(F)cc3)CC2)oc2ccccc12`, for which the survival was 49%. Turning to `CN(C)c1ccc(CNC(=O)C2CCN(S(=O)(=O)c3cn(C)cn3)CC2)cc1`, the survival was 0% (active). As to `CC1CCc2onc(C(=O)Nc3ccc(Cl)cc3)c2C1` (configuration not stated), the survival was 75%. `O=C(COc1ccc(F)cc1)NCCc1nc2ccccc2[nH]1`: the survival was 57% (active). Regarding `Cc1ccc(Cn2cc(C(=O)c3ccc4c(c3)OCO4)c(=O)c3cc(C)ccc32)cc1`, the survival was 59%. With `O=C(CSc1nc2c([nH]c3ccccc32)c(=O)n1-c1ccccc1)N1CCCC1`, the survival was 84%. Consider `Cc1ccc(C)c(N2CCN(C(=O)c3nn(C)c4c3CS(=O)(=O)c3ccccc3-4)CC2)c1`, for which the survival was 49% (active). For `CCOC(=O)c1sc2ccccc2c1S(=O)(=O)NCc1ccc(F)cc1`, the survival was 94%. Next, `CCOC(=O)c1c(NC(C)=O)sc2c1CCC2`: 77%; `COc1cccc(CNC(=O)CCCn2c(=O)c3cccn3c3ccc(F)cc32)c1OC`: 43% (active); `CCC(=O)N1CCc2cc(S(=O)(=O)NC(Cc3ccccc3)C(=O)Nc3ccccc3C)ccc21` (configuration not stated): 118%. With `Cc1ccc(CNC(=O)c2cc(-c3ccc(C)c(C)c3)nc3ccccc23)cc1`, the survival was 74%. In the case of `CCc1nn2c(-c3ccco3)ccnc2c1-c1ccc(F)cc1`, the survival is 81%.

Regarding `CC(C)c1ccc(CNc2nc(-c3ccco3)nn2C(=O)c2ccc([N+](=O)[O-])cc2)cc1`, the survival is 79%. Next, `COc1cc(C(=O)Nc2sc(C(=O)N3CCOCC3)c(C)c2C#N)cc(OC)c1OC`: 84%. Regarding `CCc1cccc(NC(=O)Cn2nc(-c3cc(C)ccc3C)ccc2=O)c1`, the survival is 34% (active).

Consider `Cc1ccc(C)c(NC(=O)C(Cc2ccccc2)n2cccc2)c1` (configuration not stated), for which the survival was 107%.

Regarding `CSc1oc(-c2ccc(F)cc2)nc1S(=O)(=O)c1ccc(Br)cc1`, the survival is 41% (active).

For `Cc1nn(-c2nc3ccccc3[nH]2)c(N)c1-c1ccccc1`, the survival is 2% (active). Regarding `COc1ccc(Cc2nc3c4cnn(-c5ccccc5F)c4ncn3n2)cc1`, the survival is 81%. For the molecule `Cc1c(Cl)cccc1NC(=O)CSc1nc2ncccc2o1`, the survival is 6% (active). As to `Cc1ccc(Cl)cc1NC(=O)COCc1cc(-c2ccco2)on1`, the survival was 83%.

As for `CCOc1ccc(CCNC(=O)c2ccc3c(c2)c(C)c(C)n3Cc2ccccc2)cc1OCC`, the survival was 83%.

For the molecule `CCC(C(=O)NCCC(C)C)N(C(=O)Cn1nnc(-c2ccc(C)cc2)n1)c1cccc(O)c1` (configuration not stated), the survival was 37% (active).

For `CCC1(CC)Cc2ccccc2-c2nc(NN)n(Cc3ccccc3)c(=O)c21`, the survival is 48% (active). For `CCc1ccc(N(CC)C(=O)Cn2c(=O)oc3ccccc32)cc1`, the survival was 70%. For the molecule `COc1ccc(-c2nc(-c3cc4cc(Br)ccc4oc3=O)cs2)cc1`, the survival is 78%. With `CC(=O)Nc1nonc1-c1nnc(SCC(=O)Nc2cc(C)cc(C)c2)n1-c1ccccc1` the figure was 50%.

As to `CCC1CCCCN1C(=O)CSc1nnc(-c2ccc(OC)c(OC)c2)o1` (configuration not stated), the survival is 71%.

For `CC1CCN(C(=O)Cn2c(=O)oc3cc(S(=O)(=O)N4CCCCC4)ccc32)CC1`, the survival was 86%. Consider `CC1CCN(S(=O)(=O)c2ccc3c(c2)CCN3)CC1`, for which the survival is 102%. As for `Cc1ccc(C(=O)c2oc3ccccc3c2NC(=O)COc2ccc(C(C)C)cc2)cc1`, the survival was 73%. With `COC(=O)c1c(NC(=O)COc2ccc(C(C)C)cc2)sc2c1CCCC2` the figure was 47%; with `NC(=O)c1cc(Cl)nc2ccccc12`, 81%; with `COc1ccc(-c2nnc(SCC(=O)Nc3c(C)cccc3C)nc2-c2ccc(OC)cc2)cc1`, 92%. Take `CCOC(=O)c1cnc2c(C)cc(C)cc2c1Nc1cccc(C(=O)O)c1`: the survival was 5% (active). With `COc1ccc(CN2CCCN(CC(=O)Nc3ccc4c(c3)OCCO4)S2(=O)=O)cc1` the figure was 74%; with `CCN1CCN(CCCNC(=O)c2cc3c(=O)n(C)c4ccccc4c3s2)CC1`, 79%; with `O=C(O)CCn1cnc2sc3c(c2c1=O)CCCC3`, 105%.

As for `COc1ccc(-c2nsc(NC(=O)COc3ccc(C)c(C)c3)n2)cc1`, the survival was 65%. As to `Oc1c(C(c2ccc(Cl)cc2)N2CCC3(CC2)OCCO3)sc2nc(-c3ccco3)nn12` (configuration not stated), the survival is 32% (active). Take `CCc1ccc(S(=O)(=O)c2nnn3c2nc(Nc2cc(OC)cc(OC)c2)c2cc(Cl)ccc23)cc1`: the survival was 102%. For the molecule `Cc1ccc(CNC(=O)c2ccc(CS(=O)(=O)Cc3ccc(F)cc3)o2)cc1`, the survival is 77%. `COc1cc(Cl)c(S(=O)(=O)NCCc2c(C)[nH]c3c(C)cccc23)cc1Cl`: the survival was 57%.

As for `O=C(CCn1ccc2cc(S(=O)(=O)N3CCCC3)ccc21)NCc1cccc(Cl)c1`, the survival is 17% (active). With `CC(C)(C)C1CCc2c(sc(NC(=O)c3ccco3)c2C(=O)Nc2ccccc2Cl)C1` (configuration not stated), the survival was 135%. As for `CCn1c(C(=O)NCc2cccc(Br)c2)cc2oc3ccccc3c21`, the survival was 50%. For `CCOC(=O)C1CCCN(C(=O)c2ccc3c(c2)N(Cc2ccc(Cl)cc2)C(=O)c2ccccc2S3=O)C1` (configuration not stated), the survival is 60%.

With `COc1ccccc1NC(=O)c1ccc(C)o1`, the survival was 61%. Regarding `Cc1ccc(F)c(NC(=O)Nc2ccc3snnc3c2)c1`, the survival was 97%. Regarding `CCCOc1ccc(NC(=O)CC2C(=O)N(c3ccccc3)C(=O)N2Cc2ccc(F)cc2)cc1` (configuration not stated), the survival was 17% (active). `O=C(CN1C(=O)c2cccc3cccc1c23)Nc1ccccc1Br`: the survival is 63%. For `CCN1c2ccccc2-c2nc(SCC(=O)Nc3ccc(C)c(Cl)c3)ncc2S1(=O)=O`, the survival was 25% (active). For `Cc1ccc(Cl)cc1NC(=O)c1oc2ccc(S(=O)(=O)N3CCCCC3)cc2c1C`, the survival is 74%.
